Measured values published in PubChem BioAssay (Tox21).
Inconclusive results are not listed. The source made the active and inactive calls. Unless noted, calls come from the whole dose curve; as a rule, active = well fitted curve in the direction sought with a large enough effect in the repeat runs; inconclusive = weak or mixed curves; inactive = no such curve, though single readings can be large; an effect the other way counts as inactive or inconclusive.

Assays:
[1] = qHTS assay to identify small molecule antagonists of the estrogen related receptor (ERR) signaling pathway from Tox21 library - cell viability counter screen (AID 1224834); conditions: ERR reporter cells viability, CellTiter-Fluor, 17.5 h; series mostly up to 92.4 µM; note: nearly all actives have a fitted effect of over 30% in size
Outline: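 Counter screen run in ERR cells (2,000 cells/well): cells pre-incubated 6 h, then treated with compounds for 17.5 h at 37 C. Fluorescence was read 30 min after CellTiter-Fluor addition.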

[2] = target: Luciferin 4-monooxygenase (Photinus pyralis) (UniProt P08659); test: qHTS assay to identify small molecule inhibitors of firefly luciferase (AID 1224835); note: nearly all actives have a fitted effect of over 25% in size; conditions: purified P. pyralis luciferase, luminescence inhibition; series mostly up to 115 µM
Chain of Luciferin 4-monooxygenase (Photinus pyralis) (P08659 whole entry, looked up): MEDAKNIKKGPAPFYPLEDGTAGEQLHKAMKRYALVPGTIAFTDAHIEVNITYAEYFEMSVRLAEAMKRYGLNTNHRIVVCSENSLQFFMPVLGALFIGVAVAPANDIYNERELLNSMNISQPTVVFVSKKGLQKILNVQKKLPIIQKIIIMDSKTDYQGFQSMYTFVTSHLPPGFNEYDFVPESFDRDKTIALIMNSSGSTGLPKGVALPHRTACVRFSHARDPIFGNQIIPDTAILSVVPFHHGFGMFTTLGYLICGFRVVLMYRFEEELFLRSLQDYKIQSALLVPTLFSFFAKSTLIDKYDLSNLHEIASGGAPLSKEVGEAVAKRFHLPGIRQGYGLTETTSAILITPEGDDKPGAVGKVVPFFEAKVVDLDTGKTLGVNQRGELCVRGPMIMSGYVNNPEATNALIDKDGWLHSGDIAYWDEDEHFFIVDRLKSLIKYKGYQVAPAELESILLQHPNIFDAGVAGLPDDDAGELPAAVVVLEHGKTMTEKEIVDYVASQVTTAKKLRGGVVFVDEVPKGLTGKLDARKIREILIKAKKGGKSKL
Outline: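 Quantitative HTS format; KM concentrations of both substrates. Purified P. pyralis FLuc activity quantified from luminescence images.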

[3] = qHTS assay to identify small molecule agonists of the constitutive androstane receptor (CAR) signaling pathway - cell viability counter screen (AID 1224836); conditions: HepG2-CYP2B6-hCAR viability, CellTiter-Fluor, 23 h, PK11195 added to every well; series mostly up to 92.4 µM; note: nearly all actives have a fitted effect of over 45% in size
Outline: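 HepG2-CYP2B6-hCAR, 2500 cells/well, 4 h pre-incubation; cpd 15 conc + PK11195 0.75 uM final; 23 h, 37 C/5% CO2; CellTiter-Fluor, fluorescence.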

[4] = qHTS assay to identify small molecule antagonists of the constitutive androstane receptor (CAR) signaling pathway - cell viability counter screen (AID 1224837); conditions: HepG2-CYP2B6-hCAR viability, CellTiter-Fluor, 23 h, co-treated with 50 nM CITCO; series mostly up to 92.4 µM; note: nearly all actives have a fitted effect of over 45% in size
Outline: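 CITCO at 50 nM final was added alongside compounds (15 concentrations) to double-stable hCAR/CYP2B6-2.2kb HepG2 cells. Following 23 hr at 37 C, cell viability was quantified by CellTiter-Fluor fluorescence intensity.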

[5] = target: Nuclear receptor subfamily 1 group I member 3 (Homo sapiens) (UniProt Q14994); test: qHTS assay to identify small molecule antagonists of the constitutive androstane receptor (CAR) signaling pathway (AID 1224838); conditions: HepG2-CYP2B6-hCAR luciferase, CITCO-stimulated, 24 h; series mostly up to 92.4 µM; note: nearly all actives have a fitted effect of over 40% in size
Chain of Nuclear receptor subfamily 1 group I member 3 (Homo sapiens) (Q14994 whole entry, looked up): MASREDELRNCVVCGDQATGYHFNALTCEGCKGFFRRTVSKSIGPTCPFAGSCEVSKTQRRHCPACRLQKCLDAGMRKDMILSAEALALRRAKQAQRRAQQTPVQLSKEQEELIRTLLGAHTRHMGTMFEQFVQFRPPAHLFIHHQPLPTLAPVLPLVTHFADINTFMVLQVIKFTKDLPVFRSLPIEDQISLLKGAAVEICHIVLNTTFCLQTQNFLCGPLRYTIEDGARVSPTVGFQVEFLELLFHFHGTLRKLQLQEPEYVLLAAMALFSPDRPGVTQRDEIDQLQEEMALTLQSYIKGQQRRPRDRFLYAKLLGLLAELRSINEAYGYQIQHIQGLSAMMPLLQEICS
Outline: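 Inhibition of CITCO-driven (50 nM final) CYP2B6 reporter expression is measured in HepG2 cells stably carrying hCAR. Fifteen compound concentrations are applied for 24 h at 37 C, followed by luciferase luminescence.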

[6] = target: Nuclear receptor subfamily 1 group I member 3 (Homo sapiens) (UniProt Q14994); test: qHTS assay to identify small molecule agonists of the constitutive androstane receptor (CAR) signaling pathway (AID 1224839); conditions: HepG2 hCAR CYP2B6-luciferase, agonist mode, 24 h; series mostly up to 92.4 µM; note: nearly all actives have a fitted effect of over 15% in size
Outline: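 HepG2-CYP2B6-hCAR cells, 2500/well, 4 h pre-incubation; compounds 15 conc.; PK11195 0.75 uM final; 24 h, 37 C/5% CO2; ONE-Glo luciferase read.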

[7] = qHTS assay to identify small molecule antagonists of the estrogen related receptor signaling pathway with the pleiotropic PPARgamma coactivator (PGC) from Tox21 10K library - cell viability counter screen (AID 1224840; active = well fitted cell-killing curve with a large enough effect in the repeat runs, not every such curve was filed as active; note: nearly all actives have a fitted effect of over 40% in size); conditions: PGC/ERR reporter cells viability, CellTiter-Fluor, 17.5 h; series mostly up to 92.4 µM
Outline: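 Readout: fluorescence intensity from CellTiter-Fluor after 30 min at 37 C/5% CO2. Preceded by 17.5 h treatment of PGC/ERR cells with DMSO-dissolved compounds, added 6 h post-seeding.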

[8] = qHTS assay to identify small molecule antagonists of the estrogen related receptor signaling pathway with the pleiotropic PPARgamma coactivator (PGC) from Tox21 10K library (AID 1224841; call rule not given here; note: actives are mostly falling curves and most rising ones were filed inactive; nearly all actives have a fitted effect of over 50% in size); conditions: PGC/ERR reporter cell line, ONE-Glo luciferase, 18 h; series mostly up to 92.4 µM
Outline: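 One-Glo luminescence, measured after half an hour at room temperature, quantified reporter output of PGC/ERR cells. These had been plated at 2,000 per well, incubated 6 h, dosed with compounds in DMSO, then kept 18 h at 37 C.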

[9] = qHTS assay to identify small molecule agonists of the estrogen related receptor signaling pathway with the pleiotropic PPARgamma coactivator (PGC) from Tox21 10K library (AID 1224842); conditions: PGC/ERR reporter cell line, luciferase ONE-Glo, 18 h; series mostly up to 92.4 µM; note: nearly all actives have a fitted effect of over 15% in size
Outline: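 PGC/ERR reporter cells (NTP line) were seeded 2,000 per well, rested 6 h at 37 C/5% CO2, then pin-dosed with compounds in DMSO for 18 h at 37 C; luciferase read by One-Glo luminescence after 30 min at room temperature.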

[10] = target: Thyrotropin receptor (Homo sapiens) (UniProt P16473); test: qHTS assay to identify small molecule agonists of the thyroid stimulating hormone receptor (TSHR) signaling pathway (AID 1224843; calls by dose curve; note: nearly all actives have a fitted effect of over 45% in size); conditions: TSHR-HEK293 cells, cAMP HTRF, agonist mode, 30 min; series mostly up to 42.5 µM
Chain of Thyrotropin receptor (Homo sapiens) (P16473 whole entry, looked up): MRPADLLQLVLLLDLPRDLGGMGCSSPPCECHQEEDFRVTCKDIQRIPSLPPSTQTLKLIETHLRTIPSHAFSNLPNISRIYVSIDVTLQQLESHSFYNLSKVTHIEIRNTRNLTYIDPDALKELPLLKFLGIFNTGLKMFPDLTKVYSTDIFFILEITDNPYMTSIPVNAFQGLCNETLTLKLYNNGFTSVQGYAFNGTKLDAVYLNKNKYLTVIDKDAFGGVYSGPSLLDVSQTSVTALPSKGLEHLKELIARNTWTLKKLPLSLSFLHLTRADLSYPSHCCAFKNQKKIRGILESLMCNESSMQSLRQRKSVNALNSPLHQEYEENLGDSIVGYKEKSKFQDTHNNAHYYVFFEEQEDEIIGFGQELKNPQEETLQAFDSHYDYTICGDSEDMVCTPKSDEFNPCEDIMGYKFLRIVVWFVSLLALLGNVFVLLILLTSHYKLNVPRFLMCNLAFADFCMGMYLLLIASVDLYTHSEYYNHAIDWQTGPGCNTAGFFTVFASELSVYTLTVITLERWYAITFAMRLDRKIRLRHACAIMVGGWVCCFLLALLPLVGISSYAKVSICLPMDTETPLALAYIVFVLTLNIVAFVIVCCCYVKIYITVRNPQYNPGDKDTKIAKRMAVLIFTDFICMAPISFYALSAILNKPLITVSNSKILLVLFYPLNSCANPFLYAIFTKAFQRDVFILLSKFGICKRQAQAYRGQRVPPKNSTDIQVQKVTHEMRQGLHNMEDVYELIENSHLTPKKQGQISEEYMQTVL
Outline: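 Compounds are titrated over 15 concentrations, in triplicate, onto TSHR-HEK293 cells seeded at 800/well. Plates sit 30 min at room temperature before cAMP-d2 and anti-cAMP cryptate are added; signal is read after a further hour.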

[11] = qHTS assay to identify small molecule agonists of the hypoxia (HIF-1) signaling pathway - cell viability counter screen (AID 1224844; calls by dose curve; note: nearly all actives have a fitted effect of over 50% in size); conditions: HRE-bla ME-180 viability, CellTiter-Glo luminescence, 17 h; series mostly up to 76.8 µM
Outline: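 In this counter screen, HRE-bla ME-180 cell viability after 17 hrs of compound exposure at 37C was read by CellTiter-Glo luminescence, multiplexed with the beta-lactamase reporter measurement.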

[12] = qHTS assay to identify small molecule agonists of H2AX (AID 1224845; active = well fitted activation curve with a large enough effect in the signal ratio in the repeat runs, not every such curve was filed as active; the % refers to the signal ratio); conditions: CHO-K1 phospho-H2AX Ser139 HTRF, 3 h; series mostly up to 70.9 µM
Outline: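 Wild-type CHO-K1 cells plated overnight, then exposed 3 hr at 37C to compounds at 15 concentrations (0.76% DMSO). Lysed, then HTRF anti-pH2AX(S139)-cryptate/anti-H2AX-d2 detection after 24 hr at room temperature; emissions 665 and 620 nm.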

[13] = qHTS assay to identify small molecule agonists of the hypoxia (HIF-1) signaling pathway (AID 1224846; active = well fitted activation curve with a large enough effect in the signal ratio in the repeat runs, not every such curve was filed as active; the % refers to the signal ratio); conditions: HRE-bla ME-180 cells, beta-lactamase ratio, 17 h; series mostly up to 76.8 µM
Outline: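 ME-180 HRE-bla reporter cells; compounds in DMSO, 17 h at 37C; read-out beta-lactamase via CCF4-AM FRET.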

[14] = qHTS assay to identify small molecule agonists of H2AX - cell viability counter screen (AID 1224847; calls by dose curve; note: top concentration of the series differs between compounds; nearly all actives have a fitted effect of over 30% in size); conditions: CHO-K1 viability, CellTiter-Glo luminescence, 3 h; series mostly up to 70.9 µM
Outline: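 Cells plated first: CHO-K1, 1000 per well in 10% FBS medium, incubated overnight at 37C. Then 15-point compound titration added (final DMSO 0.76%) for 3 hr. Finally CellTiter-Glo added and luminescence read.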

[15] = qHTS assay to identify small molecule antagonists of the estrogen related receptor (ERR) signaling pathway from Tox21 library (AID 1224848); conditions: ERR reporter cell line, luciferase antagonist mode, 18 h; series mostly up to 92.4 µM; note: nearly all actives have a fitted effect of over 50% in size
Outline: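 First, 2,000 ERR cells per well were plated and held 6 h at 37 C/5% CO2. Next, compounds in DMSO were pinned in and left 18 h at 37 C. Finally, ONE-Glo was added and luminescence read after 30 min at room temperature.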

[16] = qHTS assay to identify small molecule agonists of the estrogen related receptor (ERR) signaling pathway from Tox21 library (AID 1224849; calls by dose curve; note: nearly all actives have a fitted effect of over 15% in size); conditions: ERR reporter cell line, ONE-Glo luciferase, 18 h; at 92.4 µM (top of the series) unless noted
Outline: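 Luciferase activity in ERR pathway reporter cells served as the agonist readout; exposure lasted 18 h at 37 C, with ONE-Glo detection after 30 min at room temperature.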

[17] = qHTS RealTime-Glo MT Cell Viability Assay in HepG2 cells - 24 hour (AID 1224867); conditions: RealTime-Glo luminescence; series mostly up to 76.8 µM; note: nearly all actives have a fitted effect of over 50% in size
Outline: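 HepG2 suspension premixed with RealTime-Glo reagents is plated at 600 cells per well and left 5 h at 37 C/5% CO2. Compounds in DMSO then go in, and bioluminescence reflecting viable cell number is recorded over 40 h.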

[18] = qHTS RealTime-Glo MT Cell Viability Assay in HEK293 cells - 32 hour (AID 1224868); conditions: RealTime-Glo luminescence; series mostly up to 76.8 µM
Outline: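 Reads taken at 0, 8, 16, 24, 32 and 40 h from the same wells. HEK293 cells (600/well) carried RealTime-Glo reagents from seeding, with compound added after a 5 h settle at 37 C.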

[19] = A CellTox Green Cytotoxicity Assay to monitor cytotoxicity in HEK293 cells - 0 hour (AID 1224869); conditions: CellTox Green fluorescence; series mostly up to 76.8 µM; note: nearly all actives have a fitted effect of over 50% in size
Outline: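 Real-time, in one plate: 600 HEK293 cells/well with dead-cell DNA dye, pinned compound after 5 h, 37 C incubation over 40 h; viable cells give no appreciable fluorescence.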

[20] = qHTS RealTime-Glo MT Cell Viability Assay in HepG2 cells - 40 hour (AID 1224870); conditions: RealTime-Glo luminescence; series mostly up to 76.8 µM; note: nearly all actives have a fitted effect of over 50% in size
Outline: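 HepG2 cells mixed with RealTime-Glo MT reagents (NanoLuc plus cell-permeant prosubstrate) were seeded at 600 cells/well, incubated 5 h at 37 C/5% CO2, then pinned with compounds in DMSO; nonlytic luminescence tracked viability during 40 h treatment.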
% is set by controls: 0 for no effect and ±100 for the full control effect.

COC(=O)CC(C)=O
inactive: Potency [1] | Potency [2] | Potency [3] | Potency [4] | Potency [5] | Potency [6] | Potency [7] | Potency [8] | outcome [9] | Potency [10] | Potency [11] | outcome [12] | outcome [13] | Potency [14] | Potency [15] | activity change, positive = activation [16] 2.59% | Potency [17] | Potency [18] | Potency [19] | Potency [20]

CCCCNC(=O)NCCCC
inactive: Potency [1] | Potency [2] | Potency [3] | Potency [4] | Potency [5] | Potency [6] | Potency [7] | Potency [8] | outcome [9] | Potency [10] | Potency [11] | outcome [12] | outcome [13] | Potency [14] | Potency [15] | Potency [17] | Potency [18] | Potency [19] | Potency [20]

CCc1ccc(O)c(OC)c1
inactive: Potency [1] | Potency [2] | Potency [3] | Potency [4] | Potency [5] | Potency [6] | Potency [7] | Potency [8] | outcome [9] | Potency [10] | Potency [11] | outcome [12] | outcome [13] | Potency [14] | Potency [15] | activity change, positive = activation [16] 4.86% | Potency [17] | Potency [18] | Potency [19] | Potency [20]

NC(=O)COCCN1CCN(C(c2ccccc2)c2ccc(Cl)cc2)CC1 (configuration not stated)
inactive: Potency [1] | Potency [2] | Potency [3] | Potency [4] | Potency [5] | Potency [6] | Potency [7] | Potency [8] | outcome [9] | Potency [10] | Potency [11] | outcome [12] | Potency [14] | Potency [15] | activity change, positive = activation [16] 5.27% [at 42.5 µM] | Potency [17] | Potency [18] | Potency [19] | Potency [20]

CCO[Si](CCC1CCC2OC2C1)(OCC)OCC (configuration not stated)
inactive: Potency [1] | Potency [2] | Potency [3] | Potency [4] | Potency [5] | Potency [6] | Potency [7] | Potency [8] | outcome [9] | Potency [10] | Potency [11] | outcome [12] | outcome [13] | Potency [14] | Potency [15] | activity change, positive = activation [16] 3.88% | Potency [17] | Potency [18] | Potency [19] | Potency [20]

O=S(O)CO
inactive: Potency [1] | Potency [2] | Potency [3] | Potency [4] | Potency [5] | Potency [6] | Potency [7] | Potency [8] | outcome [9] | Potency [10] | Potency [11] | outcome [12] | Potency [14] | Potency [15] | activity change, positive = activation [16] 4.77% | Potency [17] | Potency [18] | Potency [19] | Potency [20]
